# Screens deposited in PubChem by Sanford-Burnham Center for Chemical Genomics.
# Most compounds without a hit are left out; they make up all but 28% or so of the library.
# CYP2C19 inh: inhibitors of human CYP2C19; P33261; CYP2C19 Supersomes, luciferin-H EGE luminescence, 30 min; inhibition, % at 5 µM; 96,000 compounds, 21% hits; AID 778;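 active = CYP2C19 inhibition above a set limit at 5 µM in the primary screen, cut at about 50% in these data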;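 also: plate controls were negative control wells for no effect and 2.5 mM tranylcypromine positive control for full effect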
# Target sequence (P33261 whole entry, looked up): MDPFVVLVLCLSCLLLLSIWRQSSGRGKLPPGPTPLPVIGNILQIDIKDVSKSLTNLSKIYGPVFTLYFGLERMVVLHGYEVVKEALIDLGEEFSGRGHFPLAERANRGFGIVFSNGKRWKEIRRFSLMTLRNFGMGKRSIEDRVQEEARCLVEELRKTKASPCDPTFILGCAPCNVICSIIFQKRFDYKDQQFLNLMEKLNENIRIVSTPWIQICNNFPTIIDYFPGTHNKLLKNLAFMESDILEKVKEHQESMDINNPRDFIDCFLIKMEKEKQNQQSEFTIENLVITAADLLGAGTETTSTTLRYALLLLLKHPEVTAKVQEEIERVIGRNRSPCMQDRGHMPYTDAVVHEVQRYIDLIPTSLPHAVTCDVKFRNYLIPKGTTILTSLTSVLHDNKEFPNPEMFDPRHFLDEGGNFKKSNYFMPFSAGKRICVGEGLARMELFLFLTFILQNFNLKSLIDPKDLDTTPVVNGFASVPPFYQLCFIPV
# CYP2C9 activ: CYP2C9 (human) activation; P11712; recombinant CYP2C9, luciferin-H conversion, luminescence; stronger effect = higher value; factor 1 = untreated enzyme, 0 = blocked; activation factor at 5 µM; 96,000 compounds, 1.4% hits; AID 1024;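 active = activation factor of 2 or more for CYP2C9 at a 5 µM dose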;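 also: 0 = sulfaphenazole-blocked wells and 1 = vehicle-only wells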
# Mac1 fbg inh: inhibitors of human CD11b/CD18 binding to fibrinogen | P05107+P11215 | K562 CD11b/CD18 adhesion to fibrinogen, ATPlite luminescence; Mn2+ added to activate the integrin | inhibition, % at 10 µM | 93,000 compounds, 0.54% hits;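 active = primary inhibition of 50% or more at 10 µM, then 40% or more on retest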
# CYP2C19 act: cytochrome P450 2C19 (human) activation; P33261; recombinant CYP2C19, luciferin-H EGE luminescence; stronger effect = higher value; 0 = fully inhibited enzyme, 1 = untreated enzyme; activation factor at 5 µM; 96,000 tested, under 10 active; AID 1025;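 active = activation factor of at least 2 at 5 µM in the primary screen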;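 also: 0 = wells with 2.5 mM tranylcypromine and 1 = vehicle-only wells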
# CYP2C9 inh: inhibitors of human CYP2C9; inhibition, % at 5 µM; CYP2C9 Supersomes, luciferin-H conversion, luminescence; 96,000 compounds, 20% hits;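 active = blocking of liver enzyme CYP2C9 beyond about 50% at 5 µM, limit read from the data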
# CD11b adhes enh: increases human CD11b/CD18 adhesion to fibrinogen; activation, % at 10 µM; P05107+P11215; AID 1499; 93,000 compounds, 0.07% hits; K562 CD11b/CD18 adhesion to fibrinogen, ATPlite luminescence;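 active = 10 µM primary screen giving 50% or more activity, confirmed by 40% or more on retest at that dose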
# * = called active by the depositor; · = no result shown.
SMILES,CYP2C19 inh,CYP2C9 activ,Mac1 fbg inh,CYP2C19 act,CYP2C9 inh,CD11b adhes enh
CCOC(=O)C1=C(C)NC(C)=C(C(=O)OCC)C1c1sccc1C,56*,0.1,-8,0.4,90*,3
O=C(/C(=C/c1ccccc1)c1ccccc1)N1CCCCC1,32,0.3,·,0.7,74*,·
CCOC(=O)CSc1n[nH]c(NC(=O)c2cccc(C(F)(F)F)c2)n1,41,0.6,·,0.6,38,·
CCOC(=O)N1CCC(n2c(=S)[nH]c3cc(OC)c(OC)cc3c2=O)CC1,3,0.9,-16,1,12,-1
OC1(c2ccc3c(c2)OCO3)CCN(Cc2ccccn2)CC1,-9,1.2,4,1.1,-23,1
O=C(CN(c1ccccc1F)S(=O)(=O)c1ccccc1)N1CCCCCC1,2,1.2,3,1,-19,3
CC(C)(C)Nc1nc(NN)nc(NC(C)(C)C)n1,5,0.8,4,1,17,-4
COc1ccc2cc3c(N)nn(C(=O)Cc4ccccc4OC)c3nc2c1,78*,0.3,18,0.2,75*,28
CC1CCN(c2oc(-c3ccccc3Cl)nc2C#N)CC1,86*,0.1,53,0.1,87*,-3
CCOC(=O)CNC(=O)C1c2ccccc2C(=O)N(c2ccc(OC)cc2)C1c1ccc(OC)cc1 (stereo unspecified),20,0.8,4,0.8,20,-1
Cc1ccc2c(c1)N(CC(=O)NCc1cccs1)C(=O)C(C)O2 (stereo unspecified),47,1.2,·,0.5,-25,·
CCc1ccc(NC(=O)CCNS(=O)(=O)c2cccc3nsnc23)cc1,51*,0.6,14,0.5,42,-5
CCOc1ccc(-n2c(SCc3nc(-c4ccc(C)cc4)no3)nnc2-c2ccncc2)cc1,80*,0.2,-9,0.2,80*,3
Cc1occc1C(=O)NCc1ccc(C(=O)O)o1,-3,1,12,1,1,-2
Cc1ccc(CNC(=O)C2CC(c3cccc([N+](=O)[O-])c3)=NO2)cc1 (stereo unspecified),75*,1,6,0.2,4,-2
CCOC(=O)CSc1nnc(CNC(=O)c2ccco2)n1C,-18,1.1,0,1.2,-10,-6
CCOC(=O)c1ccc(CC2S/C(=C(\C#N)C(C)=O)NC2=O)cc1 (stereo unspecified),-1,0.4,9,1,62*,1
O=c1c2ccccc2nc(-c2ccoc2)n1CCc1ccccc1,58*,0.4,-42,0.4,56*,9
COCC(C)n1c(C)cc(C(=O)CN2C(=O)NC(Cc3c[nH]c4ccccc34)C2=O)c1C (stereo unspecified),41,0.5,10,0.6,46,-1
Cc1ccc(NC(=O)C(SCC(=O)O)c2ccccc2)cc1C (stereo unspecified),-8,0.9,4,1.1,11,0
CCOC(=O)c1ccc(NC(=O)Cn2nnc3ccccc32)cc1,-3,0.9,10,1,11,-3
COc1ccc(C(=O)c2ccc(CC#N)s2)cc1,56*,0.9,-4,0.4,6,2
COCCn1c(C)cc(C(=O)COC(=O)c2ccc(NC(=O)CC#N)cc2)c1C,-3,1.1,-2,1,-13,25
CCOC(=O)C1=C(C)NC(C)=C(C(=O)OCC)C1C(=O)OCC(=O)N1CCCCC1CC (stereo unspecified),62*,0.3,-5,0.4,67*,2
Cc1ccc(S(=O)(=O)N2CCN(c3ccc([N+](=O)[O-])c(Sc4nncn4C)c3)CC2)cc1,·,·,-8,·,·,11
SMILES,CYP2C19 inh,CYP2C9 activ,Mac1 fbg inh,CYP2C19 act,CYP2C9 inh,CD11b adhes enh
Cc1cccc2cc(CN(CC3CCCO3)C(c3nnnn3Cc3ccco3)C(C)C)c(=O)[nH]c12 (stereo unspecified),15,0.6,·,0.8,39,·
CC(C)C(=O)Nc1c(-c2cccs2)c(=O)c2ccccc2n1C,-1,1.1,11,1,-14,-10
Cc1ccc(-c2noc(CCC(=O)NCc3ccco3)n2)cc1,13,0.5,16,0.9,47,1
COc1ccc(CCNC(=O)COC(=O)/C=C/c2ccc(OC)c(OC)c2)cc1,·,·,9,·,·,-2
CN(C(=O)c1ccncc1)c1nnc(-c2ccccn2)s1,81*,0,-2,0.2,99*,-4
O=C(Nc1cc(C(F)(F)F)ccc1Cl)C(Sc1nnc(-c2cccs2)o1)c1ccccc1 (stereo unspecified),·,·,100*,·,·,-8
O=C(NCC1CCCO1)c1ccc(COCC(F)(F)C(F)F)cc1 (stereo unspecified),48,0.9,-14,0.5,13,1
CN(C)CCNC(=O)C12CC3(C)CC(C)(CC(C)(C3)C1)C2,13,1,2,0.9,0,-2
CC(=O)NN1C(=O)/C(=C\c2ccc(C)cc2)SC1=S,52*,1,·,0.5,-3,·
COc1ccc(-c2cnn3c4c(c(C)nc23)CCN4C(C)C)cc1OC,-8,0.9,-2,1.1,8,5
COCCNC(=O)c1ccccc1NC(=O)c1ccccc1N(C)S(=O)(=O)c1ccccc1,100*,0.1,-3,0,93*,-6
CCC(C)(C)n1nnnc1CN(Cc1ccco1)Cc1cc2cc3c(cc2[nH]c1=O)OCO3,31,0.9,6,0.7,10,0
COc1ccccc1NC(=O)CC1C(=O)Nc2c1c(=O)n(C)c(=O)n2C (stereo unspecified),10,0.4,-3,0.9,58*,0
COc1ccc(C(=O)CSc2ncn[nH]2)cc1OC,29,1.1,-6,0.7,-15,2
CCn1nnc(-c2ccccc2NC(=O)c2cc(OC)c(OC)c(OC)c2)n1,36,0.1,-12,0.6,93*,-1
Brc1ccc(-c2ccc(/C=N/Nc3nc4ccccc4[nH]3)o2)cc1,·,·,94,·,·,-2
Cc1cc(C)n(-c2nc3ccccc3nc2N2CCCC2)n1,40,0.8,1,0.6,18,-1
CC(C)Oc1nnnn1-c1ccccc1,39,0.4,-14,0.6,63*,6
CCOc1cc(S(=O)(=O)NCCc2ccc(OC)c(OC)c2)c(OCC)cc1-n1cnnn1,13,0.2,-6,0.9,76*,-2
COc1cccc(C(C(=O)NCc2ccco2)N(C(=O)Cn2nnc3ccccc32)C2CC2)c1OC (stereo unspecified),22,0.9,-3,0.8,7,-3
C/C(=C\C(=O)c1ccc(C)cc1)Nc1cccc(O)c1,21,1.4,-13,0.8,-44,1
O=C(CN1C(=O)c2ccccc2S1(=O)=O)NCc1ccccc1Cl,59*,0.9,-2,0.4,11,0
